Screens: PubChem BioAssay, several laboratories
TNAP act mid DEA = activates human TNAP at intermediate phosphate acceptor concentration; P05186; purified TNAP, CDP-star luminescence, 100 mM DEA, 30 min; hits give high values; scale: 0 levamisole-inhibited, 1 vehicle-only enzyme; activation factor at 20 µM; 64,000 tested, under 10 active;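 active = activation factor of at least 2 at 20 µM, relative to controls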
D1 mod = allosterically modulates the human D1 dopamine receptor. AID 641. hit rate 5.9% among 58,000. B-score at 10 µM. HEK293 D1, CRE-luciferase, dopamine EC30 potentiation; actives deviate in either direction;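 active = luminescence count or its row- and column-corrected plate score outside the 99.7% band of the plate's sample wells, on either side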
hDAT+cocaine = human DAT dopamine uptake with cocaine, either direction; hit rate 1.3% among 110,000; B-score at 10 µM; LLC-PK1 hDAT cells, [14C]-dopamine uptake with cocaine IC80; actives deviate in either direction; Q01959;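 active = Z score or B-score, a plate-position-corrected score, falls beyond the plate's 99.7% confidence bounds, in either direction; inactive = both scores lie inside the 99.7% bounds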;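 also: scored against the spread of the other compound wells on the same plate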
HePTP inhibitor = inhibitors of human HePTP phosphatase; hit rate 0.64% among 110,000; inhibition, % at 20 µM; recombinant HePTP phosphatase activity, OD absorbance; P35236; in the data active = inhibition above about 50%;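 also: plate controls were vehicle for no effect and reference inhibitor for full effect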
Target sequence (P35236 whole entry, looked up): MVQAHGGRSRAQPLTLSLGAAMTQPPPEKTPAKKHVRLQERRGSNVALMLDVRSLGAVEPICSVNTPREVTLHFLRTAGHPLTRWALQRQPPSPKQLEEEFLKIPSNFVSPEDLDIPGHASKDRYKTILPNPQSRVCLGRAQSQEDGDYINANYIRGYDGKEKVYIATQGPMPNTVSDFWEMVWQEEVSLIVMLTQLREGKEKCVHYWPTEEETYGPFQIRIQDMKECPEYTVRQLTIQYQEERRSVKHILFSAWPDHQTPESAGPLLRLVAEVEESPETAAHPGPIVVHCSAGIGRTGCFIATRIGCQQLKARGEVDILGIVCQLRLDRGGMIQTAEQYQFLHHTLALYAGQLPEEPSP
PLAP act = activators of human placental alkaline phosphatase; activation fold at 20 µM; purified PLAP enzyme, luminescent substrate read-out; hits give high values; P05187; hit rate 1.2% among 96,000; in the data active = activation fold above about 2
Calb biofilm kill = kills Candida albicans biofilms. hit rate 0.14% among 85,000. C. albicans biofilm + clotrimazole, Alamar Blue. inhibition, % at 6 µM. AID 834;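 active = inhibition above 20%; inactive = inhibition below 20%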;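 also: preformed 24 hr biofilms exposed to compound for 48 hr; 0% = biofilm without compound and 100% = blank killed by clotrimazole plus chlorhexidine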
Numbers without * were called inactive; nt = no result given. The full list was thinned out, with hits kept by preference.

SMILES	TNAP act mid DEA	D1 mod	hDAT+cocaine	HePTP inhibitor	PLAP act	Calb biofilm kill
COc1ccc(-c2nnc(-c3cccs3)o2)cc1OC	0.8	4.6	-0.54	7	0.9	3
Cc1ccsc1/C=c1\sc2nc3ccccc3n2c1=O	nt	nt	nt	-6	nt	nt
O=C(C1CCN(C2CC(=O)N(Cc3ccccc3)C2=O)CC1)N1CCCCCC1 (stereo not drawn)	0.9	2.4	-0.019	8	2*	1
O=c1oc2ccccc2c(O)c1Cc1ccccc1	nt	nt	nt	4	nt	nt
O=C(c1cc(-c2cccc(O)c2)on1)N1CCOCC1	0.9	-5*	-0.35	6	1	4
CCO[C@@H]1OC(C(=O)N2CCN(Cc3ccc4c(c3)OCO4)CC2)=C[C@H](c2csc3ccccc23)[C@H]1CCCO	nt	nt	0.89	nt	nt	nt
CCCCNCCCCCOc1ccccc1C(C)(C)C	nt	nt	nt	-16	nt	nt
O=C(/C=C/c1ccco1)Nc1cccc([N+](=O)[O-])c1	nt	nt	nt	62*	nt	nt
Cc1cc(S(=O)(=O)Nc2ccc(N(C)C)cc2)c(C)s1	nt	nt	0.064	nt	0.9	4
COc1ccc(/C=C2/SC(=O)N(CNc3ccc(I)cc3)C2=O)cc1	nt	nt	nt	-15	nt	nt
CCOCCN1CCN(c2c(CC)c(C)nc3cc(-c4cc(OC)cc(OC)c4)nn23)CC1	nt	nt	2*	nt	nt	4
CS(=O)(=O)N1CCN(C(=O)c2cc(-c3ccccc3)nc3ccccc23)CC1	nt	nt	-0.046	nt	1.5	1
O=c1cc2c(nn1Cc1ccc(Cl)cc1)-c1ccccc1CC2	nt	nt	1.4	nt	2*	-1
CCOC(=O)Nc1cc(C)ccc1OC	1	nt	-1.6	0	1.2	2
CCOC(=O)c1sc(NC(=O)COc2cccc(C)c2C)nc1C	nt	nt	nt	-2	nt	nt
CCCc1nc(SCC(N)=O)[nH]c(=O)c1CC	1	-2.8*	-1.4	3	1.3	-3
Cc1ccc(CNC(=O)C2CCCN(S(=O)(=O)c3c(C)n[nH]c3C)C2)cc1 (stereo not drawn)	nt	nt	1.8	nt	2.3*	2
COC(=O)c1c2nc3ccccc3sc-2cc(=O)c1N	nt	nt	nt	68*	nt	nt
CCOC(=O)N1CCC(Nc2ccc3nnc(-c4ccccc4)n3n2)CC1	1	-3*	2.2	2	1.6	9
CCOC(=O)N1CCC(N2C(=O)c3ccccc3C2Nc2ccc3c(c2)OCCO3)CC1 (stereo not drawn)	0.9	-3.1*	-0.57	10	1.6	5
O=C(O)CSc1nc2ccccc2o1	0.9	0.89	-8.6*	11	1.1	9
Cc1nc2c(c(=O)n1CC1CCCO1)c1nc3ccccc3nc1n2CCC(C)C (stereo not drawn)	0.9	nt	nt	7	nt	1
CC(=O)Nc1cc(C(C)(C)C)c(O)c(C(C)(C)C)c1	nt	nt	0.2	nt	1.4	68*
CCOC(=O)c1c(NC(=O)C(C(C)C)N2C(=O)c3ccccc3C2=O)sc(C)c1C (stereo not drawn)	nt	nt	nt	-11	nt	nt
Cc1ccc(C(C(=O)NCc2ccco2)N(CCc2ccccc2)C(=O)Cn2nnc3ccccc32)o1 (stereo not drawn)	0.9	-4.3*	nt	5	1.2	4
SMILES	TNAP act mid DEA	D1 mod	hDAT+cocaine	HePTP inhibitor	PLAP act	Calb biofilm kill
Cc1nc(=O)c(-c2ccccc2)c(C)n1-c1ccc(OCC(=O)O)cc1	nt	nt	nt	8	nt	nt
CCOc1ccccc1N1CCN(C(=O)c2cccc(F)c2)CC1	nt	nt	nt	103*	nt	nt
COc1cc(C)c(S(=O)(=O)NCc2ccc3c(c2)OCO3)cc1C	0.7	-1.1	0.32	7	0.6	27*
Cc1ccc2nc(SCC(=O)NCc3ccco3)[nH]c2c1	nt	nt	nt	nt	1.1	nt
CCCCOc1ccc(NC(=O)C2CC=CCC2C(=O)O)cc1 (stereo not drawn)	1	-2.6*	-0.94	-7	0.9	6
O=C(Cc1ccccc1)Nc1ccc(NC(=O)c2ccccc2)c(Br)c1	nt	nt	nt	0	nt	nt
Cn1c(SCC(=O)N2CCCc3ccccc32)nnc1-c1c[nH]c2ccccc12	nt	-0.4	3.6*	nt	0.8	nt
O=C(CSc1nnc(Cc2cccs2)n1C1CCCCC1)N1CCCc2ccccc21	1	-0.09	2.2*	7	1.8	8
COC(=O)c1c(NC(=O)c2nc3ccccc3s2)sc2c1CCN(C(C)=O)C2	1.1	-2.4	-0.29	-14	2.1*	7
O=C(Cc1ccc(Cl)cc1)Nc1cccnc1	nt	nt	nt	-3	nt	nt
OCCOCCNc1ncnc2sc(-c3ccccc3)cc12	nt	nt	-0.13	nt	2.2*	0
CCN(C(C)=O)C1=C(N2CCOCC2)C(=O)c2ccccc2C1=O	nt	nt	nt	-11	nt	nt
CCc1cc(-c2[nH]ncc2-c2ccc3c(c2)OCO3)c(O)cc1O	1.2	-1.3	nt	-6	2.5*	9
COCCCNC(=O)CN(c1cc(C)cc(C)c1)S(=O)(=O)c1ccccc1	nt	nt	nt	-6	nt	nt
COC(=O)c1ccc(C(=O)OC)c(NC(=O)COc2cccc(Br)c2)c1	nt	nt	nt	6	nt	nt
C=CCN1C(=O)/C(=C\c2ccc(-c3ccc(F)cc3)o2)C(=O)NC1=S	nt	nt	nt	62*	nt	nt
N#Cc1c(-n2ncnc2-c2cccc([N+](=O)[O-])c2)sc2c1CCCC2	nt	nt	nt	8	nt	nt
COc1ccc(Nc2nc(NNc3cccc(C(F)(F)F)c3)nc(C)c2[N+](=O)[O-])cc1	nt	nt	nt	4	nt	nt
CC(C)(C)NC(=O)CSc1nnc(CN2CCCCCC2=O)n1-c1ccccn1	0.9	0.34	0.4	11	1.6	6
Cc1ccccc1N(CC(=O)NCC(C)c1ccccc1)S(=O)(=O)c1ccccc1 (stereo not drawn)	nt	nt	nt	-14	nt	nt
COc1ccc(-n2c(O)c(C=Nc3ccc(C)cc3)c(=O)[nH]c2=O)cc1	nt	nt	nt	-15	nt	nt
CCSc1nc2c([nH]c3ccccc32)c(=O)n1C	0.9	3.3	-1.2	3	0.9	0
Cn1c(=O)c2c(nc(Br)n2Cc2ccc3ccccc3c2)n(C)c1=O	0.9	nt	-0.92	3	0.9	4
O=C(CC1S/C(=N\N=C\c2ccco2)NC1=O)Nc1ccc(C(=O)O)cc1 (stereo not drawn)	nt	nt	nt	101*	nt	nt
Cc1ccc(C(c2ccc(C)o2)c2cccc([N+](=O)[O-])c2O)o1	nt	nt	-0.28	nt	1.2	-5
SMILES	TNAP act mid DEA	D1 mod	hDAT+cocaine	HePTP inhibitor	PLAP act	Calb biofilm kill
COc1cccc(N2C(=O)C(=O)/C(=C(\O)c3ccccc3)C2c2ccccc2Cl)c1 (stereo not drawn)	nt	nt	nt	-21	nt	nt
COc1ccc(C(=O)O/N=C2/CCCc3c2ccc(OC)c3C)cc1[N+](=O)[O-]	nt	nt	nt	-5	nt	nt
COc1cccc(CNc2nc3nc(C)cc(C)n3n2)c1	0.9	-0.35	-0.23	4	1.2	2
CC(C)(C)c1cc(Br)ccc1OCC(=O)Nc1ccc(F)cc1	nt	nt	nt	4	nt	nt
Cc1ccc2oc(=O)cc(CN3CCOCC3)c2c1	1	1.4	-0.32	-12	0.9	3
CCOc1ccc(N2C(=O)CC(NCc3ccc(S(N)(=O)=O)cc3)C2=O)cc1 (stereo not drawn)	nt	nt	nt	-5	nt	nt
CC1CN(S(=O)(=O)c2cccc(C(=O)OCc3cc(=O)oc4cc(O)ccc34)c2)CC(C)O1 (stereo not drawn)	1	-4.3*	-0.24	7	1.5	-4
